Experimental data published in PubChem BioAssay (NCI).
Compounds without any hit were thinned out: in the full panel of roughly 83,000, 20% have a hit.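 In brief: 96-well plates, 48 h treatment, single concentration, percent growth endpoint.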 Active and inactive are the calls of the source.

What follows are compounds tested on PC-3 prostate (assay: NCI-60 one-dose screen, 48 h (100 = growth as untreated, 0 = no growth, -100 = all killed)). Conditions: 10 µM unless noted.
Experimental: Growth inhibition of the PC-3 human tumor cell line is measured as a screen for anti-cancer activity. Cells are grown in 96 well plates and exposed to the test compound for 48 hours. Compounds are tested at a single concentration, which is 10^-5 M for most compounds. The reported endpoint is percent growth (GI% or GIPRCNT), where numbers from 0 - 100% represent growth inhibition, and numbers from -100% - 0 represent cell death. For example, a value of 40 represents 60% growth inhibition. A value of 0 means no net growth occurred over the course of the experiment. A value of -40 indicates 40% of cells at the beginning of the experiment died by the end of the experiment. A value of -100 means all cells are dead at the end of the experiment.
NCI-60 Human Tumor Cell Lines Screen was performed using the standard one-dose NCI protocol, which is described in more detail at https://dtp.cancer.gov/discovery_development/nci-60/default.htm.
Compounds with GIPRCNT values below 10 were considered active. Activity score was based on GIPRCNT using the following formula: […]
Score is 0 for GIPRCNT values of 100 or above, 50 for GIPRCNT values of 0, and 100 for GIPRCNT values of -100.
In the case of `C/C(O)=C(/C=N/C(=S)Nc1ccccc1)C(=O)Nc1ccccc1C`, the growth is reported as 86.5% (inactive). `CCCOCc1cn[nH]n1` was tested, and the growth was 102% (inactive). With `C1Cc2onc(-c3noc4c3CCC4)c2C1` the growth was 103% (inactive). `CC(=O)O[C@H]1CC[C@]2(C)C3=C(C(=O)C[C@H]2C1(C)C)[C@]1(C)CC[C@H]([C@H](C)CCC(=O)O)[C@@]1(C)CC3=O` was tested, and the growth was 92.4% (inactive). `FC(F)(F)c1cc(NC2=NCCN=C(Nc3cc(C(F)(F)F)cc(C(F)(F)F)c3)SS2)cc(C(F)(F)F)c1` was tested, and the growth was 17.1% (inactive). With `CN(C)c1ccc(/C=C/C(=O)c2ccc(NC(N)=O)cc2)cc1` the growth was 98.4% (inactive). In the case of `CCNc1ncnc2[nH]ncc12`, the growth is reported as 94.6% (inactive). For `CC1CN(CCO)CC(C)O1` (stereo not given), the growth was 104% (inactive). In the case of `Clc1cccc(Cl)c1C1CSc2ccccc2N=C1c1ccccc1` (stereo not given), the growth is reported as 55% (inactive). In the case of `CCCCCCCCNC(=O)C(C)C`, the growth is reported as 94.9% (inactive). `CCNC(=O)Oc1ccc[nH]c1=O` was tested, and the growth was 96.5% (inactive). For `O=Cc1ccc(Cl)c(Cl)c1`, the growth was 94.6% (inactive). For `CCCC(OC(C)=O)c1ccc2c(c1)OCO2` (stereo not given), the growth was 102% (inactive). In the case of `N#Cc1ccc(OC(=O)Nc2c(Cl)cc(Cl)cc2Cl)cc1`, the growth is reported as 99.5% (inactive). In the case of `Oc1cccnc1CN1CCCC1`, the growth is reported as 89.7% (inactive). `Nc1ncnc(Nc2ccccc2)n1` was tested, and the growth was 101% (inactive). `Cc1cccc(-[n+]2noc(N)n2)c1` was tested, and the growth was 60.3% (inactive). In the case of `Cc1cc(C(=O)NN)c(C#N)c(=O)[nH]1`, the growth is reported as 91.1% (inactive). `CCN1CCCC(N2c3ccccc3Sc3ccccc32)C1` (stereo not given) was tested, and the growth was 97.4% (inactive). For `O=C(O)c1cccc(-n2ncc(Cl)c(Cl)c2=O)c1`, the growth was 88.7% (inactive). With `Cc1c(-c2ccc(C3CCCCC3)cc2)nc2ccc(F)cc2c1C(=O)O` the growth was 44.9% (inactive). In the case of `CC(=O)Oc1c(Cl)cccc1-c1ccccc1`, the growth is reported as 89.5% (inactive). `Cc1[nH]nc(C(N)=O)c1[N+](=O)[O-]` was tested, and the growth was 100% (inactive). For `Oc1cc(O)c2c(c1)O[C@H](c1ccc(O)c(O)c1)[C@@H](O)C2`, the growth was 93.3% (inactive). In the case of `O=S(Cc1ccccc1)/C(=C/NC(=S)Nc1cc(Cl)ccc1Cl)c1ccccc1` (stereo not given), the growth is reported as 94.1% (inactive). `CC(C)N(C(=O)c1ccccc1)C(C)C` was tested, and the growth was 98.9% (inactive). With `O=C(Nc1ccc([N+](=O)[O-])cc1)C(=O)Nc1ccc([N+](=O)[O-])cc1` the growth was 90.5% (inactive). `Clc1ccc(-c2noc(/C=C\c3ccccc3)n2)cc1` was tested, and the growth was 102% (inactive). With `CN1C(=O)NC(c2ccc(Cl)cc2)(c2ccc(Cl)cc2)C1=O` the growth was 84.6% (inactive). `OCC(O)COc1ccc(Cl)cc1Cl` (stereo not given) was tested, and the growth was 97.3% (inactive). `O=S(=O)(O)C(C(I)I)S(=O)(=O)O` was tested, and the growth was 95.7% (inactive). In the case of `CC(C)N1CC(=O)N2CSCC2C1=O` (stereo not given), the growth is reported as 101% (inactive). For `CCOc1ccc2c(c1)c(C)cc(C)[n+]2CC`, the growth was 48.7% (inactive). In the case of `CC(=O)OCC1CCC(COC(C)=O)CC1` (stereo not given), the growth is reported as 111% (inactive). For `Cn1c(=O)c2nc3c(=O)n(C)c(=O)n(C)c3nc2n(C)c1=O`, the growth was 97.4% (inactive). For `CN(C)c1ccc(O)c2c1CC1CC3C(N(C)C)C(=O)C(C(N)=O)=C(O)C3(O)C(=O)C1=C2O` (stereo not given), the growth was 34.6% (inactive). `OCC1CCC(O)C(CO)N1` (stereo not given) was tested, and the growth was 95% (inactive). For `Cc1cc2c(C(C)C)c(O)c(O)c(C=Nc3ccccc3[N+](=O)[O-])c2c(O)c1-c1c(C)cc2c(C(C)C)c(O)c(O)c(C=Nc3ccccc3[N+](=O)[O-])c2c1O`, the growth was 65.1% (inactive). `BrCc1cccc(C[P+](c2ccccc2)(c2ccccc2)c2ccccc2)c1` was tested, and the growth was 23.2% (inactive). With `O=C(OCC1CCCO1)c1ccc([N+](=O)[O-])cc1` (stereo not given) the growth was 88.4% (inactive).
